Compound activity as filed in PubChem.
Compounds with a hit are over-represented: about 3.5% of the library has one in this group of screens.
LmPK inhibitor = LmPK (Leishmania mexicana) enzyme inhibition | Q27686 | purified LmPK, Kinase-Glo ATP luminescence, 1 h | Potency, µM (highest dose often 57.5 µM), for inactives: at the top dose activity change, negative = inhibition, hits mostly inhibitors | actives 0.37% (n = 290,000) | AID 1721; note: % is set by controls: 0 for no effect and ±100 for the full control effect
Target sequence (Q27686 whole entry, looked up): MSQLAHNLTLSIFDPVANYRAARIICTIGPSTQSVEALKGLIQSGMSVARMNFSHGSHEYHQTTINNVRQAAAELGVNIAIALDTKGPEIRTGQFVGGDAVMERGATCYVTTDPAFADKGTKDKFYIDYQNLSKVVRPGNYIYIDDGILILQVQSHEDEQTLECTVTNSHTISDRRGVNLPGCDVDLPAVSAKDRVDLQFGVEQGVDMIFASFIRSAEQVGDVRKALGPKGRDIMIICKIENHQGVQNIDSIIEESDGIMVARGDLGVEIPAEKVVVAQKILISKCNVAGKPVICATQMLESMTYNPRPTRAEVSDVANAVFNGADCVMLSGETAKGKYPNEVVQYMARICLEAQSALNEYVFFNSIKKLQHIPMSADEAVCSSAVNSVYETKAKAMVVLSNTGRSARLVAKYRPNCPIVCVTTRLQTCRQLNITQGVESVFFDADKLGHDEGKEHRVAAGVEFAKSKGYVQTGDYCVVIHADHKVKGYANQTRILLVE
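ATP generated from ADP (0.1 mM) and PEP (0.5 mM) by 0.1 nM LmPK over 1 h at room temperature (pH 7.2 imidazole buffer) was detected by coupled luciferase luminescence. Values were normalized to uninhibited and no-enzyme wells.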
NS1 function inh = influenza NS1 inhibition; AID 2326; Potency, µM (titrated, usually from 46.1 µM), without a hit: at the highest dose activity, positive = more growth; actives 0.4% (n = 270,000); calls by dose curve; note: actives are rising curves; nearly all actives have a fitted effect of over 50% in size
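Compounds were scored for reversing the slow growth caused by influenza A NS1 in S. cerevisiae, measured by optical density at 600 nm. Assay medium contained 2% galactose at pH 6.0; NS1-free yeast of the same strain were the positive control.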
Tb PYK inh = inhibitors of Trypanosoma brucei pyruvate kinase | actives 0.12% (n = 410,000) | Q57TT1 | Potency, µM (doses to about 76.8 µM), inactives show top-dose activity, negative = inhibition, most hits filed as inhibitors | TbPYK enzyme, Kinase-Glo Plus ATP luminescence, 45 min; note: % is set by controls: 0 for no effect and ±100 for the full control effect; nearly all actives have a fitted effect of over 50% in size
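Readout: single end-point luminescence (Kinase-Glo Plus, 10 min). Reaction conditions were TbPYK/substrate plus 130 uM ADP, 45 min at RT, pH 7.2 TEA buffer. No-enzyme wells served as controls, and data were normalized before concentration-response fitting.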
Sm TGR inh = inhibitors of Schistosoma mansoni thioredoxin glutathione reductase; Potency, µM (titrated, usually from 114 µM), for inactives: top-dose activity change, negative = inhibition, most hits filed as inhibitors; actives 3% (n = 360,000); AID 485364; purified TGR, DTNB reduction, TNB absorbance 405 nm; note: % is set by controls: 0 for no effect and ±100 for the full control effect; nearly all actives have a fitted effect of over 60% in size
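TGR 20 nM + NADPH 100 uM (dispensed conc.), cpd preinc 15 min RT; start with NADPH (500 uM addition) then DTNB (15 mM addition). Kinetic TNB absorbance, 405 nm filter. Four-parameter Hill fit across titration.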
Giardia FBPA inh = inhibitors of Giardia lamblia fructose-1,6-bisphosphate aldolase; actives 0.71% (n = 290,000); purified Giardia FBPA; Potency, µM (highest dose often 59.6 µM), for the others: top-dose activity, negative = inhibition, actives largely listed as inhibitors; note: % is set by controls: 0 for no effect and ±100 for the full control effect; nearly all actives have a fitted effect of over 55% in size
Target sequence (A8B2U2 whole entry, looked up): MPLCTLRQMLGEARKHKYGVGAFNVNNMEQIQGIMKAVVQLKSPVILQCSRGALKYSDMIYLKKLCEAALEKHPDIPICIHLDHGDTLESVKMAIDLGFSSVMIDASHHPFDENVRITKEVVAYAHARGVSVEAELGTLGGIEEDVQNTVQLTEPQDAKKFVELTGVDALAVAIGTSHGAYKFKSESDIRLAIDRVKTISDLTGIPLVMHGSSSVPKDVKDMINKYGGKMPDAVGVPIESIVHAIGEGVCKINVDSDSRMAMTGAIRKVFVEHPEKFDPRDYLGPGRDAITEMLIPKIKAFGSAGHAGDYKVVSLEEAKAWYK
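40 nM FBPA preincubated 10 min at RT with compound (up to 57.5 uM final), then substrate plus GAPDH/TPI/NAD/arsenate coupling and diaphorase/resazurin added. Fluorescence read after 20 min at RT, 525/598 nm.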
RE007 growth inh = less growth of the S. pombe RE007 Vpr strain; AID 651644; actives 0.21% (n = 360,000); S. pombe RE007 Vpr strain, BacTiter-Glo ATP luminescence, 24 h; Potency, µM (titrated, usually from 92.2 µM), for inactives: at the top dose activity change, negative = less growth, usual class: inhibitors; active = well fitted falling curve with a large enough effect; inconclusive = small, poorly fitted or top-dose-only effect; inactive = no such curve, though single readings can be large or run the other way; note: % is set by controls: 0 for no effect and ±100 for the full control effect; nearly all actives have a fitted effect of over 50% in size
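Fission yeast RE007 carrying one integrated HIV-1 vpr copy, seeded at OD 0.01 in PMG+AL medium with 23 nL pinned compound. Grown 24 h at 30 degrees; viability read by BacTiter-Glo luminescence after 5 min.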
* marks the source's active call; other numbers are inactive results; ? = inconclusive; . = no result given; [ ] = another dose, or the depositor's remark. Unless noted, calls come from the whole dose curve; as a rule, active = well fitted curve in the direction sought with a large enough effect; inconclusive = small, poorly fitted or top-dose-only effect, or another doubt; inactive = no such curve, though single readings can be large; an effect the other way counts as inactive or inconclusive. Potency is the fitted concentration of half-maximal effect.

SMILES | LmPK inhibitor | NS1 function inh | Tb PYK inh | Sm TGR inh | Giardia FBPA inh | RE007 growth inh
Cc1ccc(NC(=O)C(=O)NCC(c2cccnc2)N2CCN(Cc3ccccc3)CC2)cc1C (stereo not drawn) | . | . | -2.5% | 4.4% | . | .
CCn1c(Cc2c(C)[nH]c3ccccc23)nnc1SCC(N)=O | -8.5% | -1.3% | -12.2% | 44.7µM* | -2.5% | -2.7%
CCCCC12CN3CC(C)(CN(C1)C3c1c(C)[nH]c(=O)[nH]c1=O)C2=O (stereo not drawn) | . | . | 3.7% | -3.4% | . | .
COc1ccc(-c2cc(-c3n[nH]c(=S)n3-c3ccccc3Cl)[nH]n2)cc1 | -5.0% | . | ? | 10.1% | 18.3% | -10.2%
CS(=O)(=O)N1N=C(c2ccco2)CC1c1ccccc1Cl (stereo not drawn) | 1.1% | 0.6% | -3.3% | 39.8µM* | 0.2% | 6.6%
CN1C(=O)C(Cc2ccsc2)C(=O)N(C)C1=O | 2.0% | -0.5% | ? | 5.01µM* | ? | 7.3%
COc1ccc(-c2nnc(SCC(=O)Oc3cccc(C)c3C)o2)cc1 | . | . | -2.1% | -1.6% | . | .
CC(=O)Nc1cccc(N=NN2CCOCC2)c1 | -1.1% | 0.3% | 2.1% | -9.0% | 5.2% | 6.0%
O=C1NC(=O)C(=Cc2ccco2)C(=O)N1 | . | . | ? | . | . | 12.2%
CN1CCN(c2ccc(S(=O)(=O)N3CCOCC3)cc2NC(=O)COc2ccc(F)cc2Cl)CC1 | -2.8% | -1.4% | 0.2% | 1.7% | . | -9.7%
COc1ccc(CC(=O)n2[nH]c(=O)ccc2=O)cc1OC | -2.5% | 4.9% | 7.08µM* | 0.562µM* | ? | 6.1%
CC(=O)c1cccc(NC(=O)c2sc(-n3nc(C)c(Cc4ccc5c(c4)OCO5)c3C)nc2C)c1 | . | . | -4.3% | 4.9% | . | .
Cc1nnc(NC(=O)CSc2nccn2-c2ccc(Cl)cc2)s1 | . | . | 2.0% | -6.4% | . | .
Cc1ccccc1OCC(=O)Nc1ccc2[nH]c(=O)sc2c1 | . | . | 1.1% | 4.2% | . | .
CCOc1cc(C(=O)Nc2c(NC)c3ccccc3oc2=O)cc(OCC)c1OCC | . | . | 1.0% | 10.3% | . | .
COc1ccc(-c2noc(CSc3nnc(-c4ccc(Cl)cc4)n3C)n2)cc1OC | . | . | -6.7% | -2.8% | . | .
Cc1nc(-c2ccc([N+](=O)[O-])cc2)sc1C(=O)O | 15.8µM* | 6.2% | -10.4% | 5.7% | 8.9% | -24.0%
O=C(COC(=O)/C=C/c1ccco1)NCc1ccccc1 | 7.4% | . | -0.7% | -1.4% | 1.1% | 16.3%
Cc1nc(N2CCCC2)c2c(C(=O)Nc3cccc(C)c3C)c(C)oc2n1 | . | . | -5.7% | -7.3% | . | .
CCOc1cc(CNc2ccc(O)cc2)ccc1OCc1ccc(Cl)cc1 | . | . | -27.8% | 44.7µM* | . | .
CC(=O)c1ccc(NC(=O)CN2CCN(c3ccccc3)CC2)cc1 | 2.6% | -16.7% | 3.0% | -14.3% | -23.7% | -9.6%
CCOC(=O)COc1nc(-c2ccco2)cc(-c2ccco2)c1C#N | 12.7% | 23.2% | -8.7% | 31.6µM* | -1.3% | -10.5%
CC(C)(C)NC(=O)C(c1c[nH]c2ccccc12)N(C(=O)Cn1nnc(-c2ccc(Cl)cc2)n1)c1ccccc1F (stereo not drawn) | -2.1% | ? | -6.8% | -9.9% | -10.9% | -0.2%
O=C(CC1OC(=O)c2ccccc21)Nc1cccc(S(=O)(=O)N2CCCCCC2)c1 (stereo not drawn) | 0.3% | 8.4% | -6.1% | -21.7% | . | 8.9%
O=C(NC1CCSc2ccccc21)c1ccc(F)c(S(=O)(=O)N2CCOCC2)c1 (stereo not drawn) | -5.8% | 1.0% | 1.8% | 39.8µM* | . | 5.3%
SMILES | LmPK inhibitor | NS1 function inh | Tb PYK inh | Sm TGR inh | Giardia FBPA inh | RE007 growth inh
O=C(O)CCc1ccc(-c2cccs2)n1CCc1ccccc1 | 5.2% | 6.7% | -0.6% | 10µM* | 3.1% | -12.5%
O=C(N/C=C/c1ccco1)OCc1ccccc1 | -1.7% | . | -20.0% | 44.7µM* | -4.1% | -22.0%
CC(C)N1CCN(C(=O)c2ccc(NC(=O)c3ccc(Br)o3)cc2)CC1 | . | . | -4.0% | 22.4µM* | . | 4.0%
O=C(Oc1c(CN2CCOCC2)cc(Cl)c2cccnc12)c1cccs1 | -1.0% | . | 2.8% | ? | ? | 0.7%
C/C=C\C=C/C(=O)Nc1cccc(C2=NOC3(C2)C[C@@H](C(N)=O)N(C(=O)C2(C)CC2)C3)c1 (stereo partly drawn) | 3.3% | -6.4% | -30.0% | 1.78µM* | -11.7% | -3.9%
CCS(=O)(=O)c1ncc(Cl)c(C(=O)N(Cc2ccccc2)Cc2ccco2)n1 | . | . | 0.9% | 8.91µM* | . | .
COc1ccc2nc3cccc(OC)c3nc2c1 | -7.1% | . | -9.9% | 20µM* | 1.41µM* | ?
CC(NC(=O)CCn1c(=O)c2cccn2c2ccc(F)cc21)c1ccccc1 (stereo not drawn) | . | . | -0.4% | 9.1% | . | .
CCOC(=O)c1nc(S(C)(=O)=O)ncc1Cl | 3.8% | -40.9% | -5.8% | 8.91µM* | 0.7% | -0.6%
CC1=CC(c2ccccc2)n2nc(NC(=O)CCC(=O)O)nc2N1 (stereo not drawn) | -4.7% | 2.5% | -2.2% | 12.6µM* | -11.1% | 0.6%
COc1ccc(C(C)=O)cc1CSc1nnc(-c2ccncc2)n1C | -7.3% | . | 3.5% | -4.7% | 1.8% | -9.9%
CN(C)c1ccc(C(c2nnnn2C(C)(C)C)N2CCN(C(=O)c3ccco3)CC2)cc1 (stereo not drawn) | -6.4% | 0.3% | -26.5% | 15.8µM* | -0.1% | -6.4%
COc1ccccc1-n1c(-c2ccc(NS(C)(=O)=O)cc2)n[nH]c1=S | 7.94µM* | 4.0% | ? | 0.0% | -12.8% | 0.2%
COC/C=C/C1=CC2=CC(=O)C(C)(OC(=O)c3cnc4ccccc4n3)C(=O)C2=CN1CCOC (stereo not drawn) | -8.1%[11.5 µM] | . | -3.9% | . | ? | -13.3%
COc1cc2[nH]c(=S)nc(NCCc3ccc(C)cc3)c2cc1OC | 0.3% | . | -12.4% | -3.3% | 8.7% | 3.1%
Cc1ccc(-c2noc(C3CCCN(C(=O)c4ccc(Cl)cc4)C3)n2)o1 (stereo not drawn) | 0.2% | -16.8% | 5.2% | 12.2% | 7.0% | 3.4%
O=C1NC(=O)N(c2ccc(Cl)cc2)C(=O)/C1=C\c1ccc(Sc2nc3ccccc3[nH]2)o1 | -10.4% | 7.4% | ? | 8.91µM* | -4.7% | -18.9%
CC(=O)C1=C(O)C(=O)N(CCN2CCOCC2)C1c1ccccc1 (stereo not drawn) | -0.3% | 0.7% | 1.6% | 31.6µM* | -13.8% | -5.7%
Cc1ccc(C)n1-c1ccc(-c2ccnc(N)n2)cc1 | -0.2% | . | -2.3% | 25.1µM* | 0.7% | -4.3%
Fc1ccccc1NC(=S)Nc1cccc2cnccc12 | 3.0% | . | -5.8% | 39.8µM* | ? | -23.1%
